# Experimental data taken from the supplement of paper PMC8728848.
# The full list was thinned out, with the strongest signals kept by preference.
# B1: VLRB.aGPA.23-GCN4-biotin (Petromyzon marinus) (protein)
# chain: ACPSQCSCSGTEVNCAGKSLASVPAGIPTTTRVLYLNSNQITKLEPGVFDRLANLRELHLWGNQLVSLPPGVFDNLANLEKLWLNSNQLTSLPAGLFDRLVNLEHLGLCCMKLTELPSGAFDKLTRLKQLGLDQNQLKSIPDGAFARLPSLTHVWLHTNPWDCQCTDILYLSGWVAQHSSIVGEGWPWRHSPDSAKCSGTNTPVRAVTEASTSPSKCP
# B2: CD23 (Homo sapiens) (protein)
# chain: MELQVSSGFVCNTCPEKWINFQRKCYYFGKGTKQWVHARYACDDMEGQLVSIHSPEEQDFLTKRASHTGSWIGLRNLDLKGEFIWVDGSHVDYSNWAPGEPTSRSQSEDCVMMRGSGRWNDAFCDRKLGAWVCDRLATCTPPASEGSAESMGPDSRPDPDGRLPTPSAPLHS
# Tests used:
# Test in all cases: glycan array binding signal (z-score within array); higher = stronger binding
# Gal6S(b1-4)GlcNAc = conditions: glycan notation: IUPAC condensed, linker removed
# Outline: (§1)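 Glycan array binding is given as a within-array Z-score, which can be read as non-binding when negative. The arrays, 3228 of them, came from the Consortium for Functional Glycomics database and were retained only where the protein sequence was available. Z-scores were averaged across arrays of the same protein sequence at different concentrations or buffers and across linkers.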
# [1] = target: GalNAc(a1-3)GalNAc(b1-3)Gal(a1-4)Gal(b1-4)GlcNAc; conditions: glycan notation: IUPAC condensed, linker removed
# Outline: as §1
# GalNAc(b1-3)Gal = conditions: glycan notation: IUPAC condensed, linker removed
# Outline: as §1
# GalNAc(b1-4)GlcNAc6S = conditions: glycan notation: IUPAC condensed, linker removed
# Outline: as §1
# [2] = target: Glc(a1-4)Glc(a1-4)Glc(a1-4)Glc; conditions: glycan notation: IUPAC condensed, linker removed
# Outline: as §1
# Glc(a1-6)Glc(a1-6)Glc = conditions: glycan notation: IUPAC condensed, linker removed
# Outline: as §1
# [3] = target: Glc(a1-6)Glc(a1-6)Glc(a1-6)Glc; conditions: glycan notation: IUPAC condensed, linker removed
# Outline: as §1
# [4] = target: GlcNAc(a1-4)Gal(b1-4)GlcNAc(b1-3)Gal(b1-4)[Fuc(a1-3)]GlcNAc(b1-3)Gal(b1-4)[Fuc(a1-3)]GlcNAc; conditions: glycan notation: IUPAC condensed, linker removed
# Outline: as §1
# [5] = target: GlcNAc(a1-6)Gal(b1-4)GlcNAc; conditions: glycan notation: IUPAC condensed, linker removed
# Outline: as §1
# [6] = target: GlcNAc(b1-2)[GlcNAc(b1-6)]Man(a1-6)[GlcNAc(b1-2)Man(a1-3)]Man(b1-4)GlcNAc(b1-4)GlcNAc; conditions: glycan notation: IUPAC condensed, linker removed
# Outline: as §1
# [7] = target: GlcNAc(b1-2)[GlcNAc(b1-6)]Man(a1-6)[GlcNAc(b1-4)][GlcNAc(b1-2)Man(a1-3)]Man(b1-4)GlcNAc(b1-4)GlcNAc; conditions: glycan notation: IUPAC condensed, linker removed
# Outline: as §1
# [8] = target: GlcNAc(b1-3)Gal(b1-4)GlcNAc(b1-3)Gal(b1-4)GlcNAc(b1-3)GalNAc; conditions: glycan notation: IUPAC condensed, linker removed
# Outline: as §1
# GlcNAc(b1-4)GlcNAc = conditions: glycan notation: IUPAC condensed, linker removed
# Outline: as §1
# [9] = target: GlcNAc(b1-4)GlcNAc(b1-4)GlcNAc(b1-4)GlcNAc(b1-4)GlcNAc; conditions: glycan notation: IUPAC condensed, linker removed
# Outline: as §1
# [10] = target: GlcNAc(b1-6)Gal(b1-4)GlcNAc; conditions: glycan notation: IUPAC condensed, linker removed
# Outline: as §1
# [11] = target: GlcNAc6S(b1-3)Gal(b1-4)GlcNAc; conditions: glycan notation: IUPAC condensed, linker removed
# Outline: as §1
# [12] = target: Man(a1-2)Man(a1-2)Man(a1-6)[Man(a1-3)]Man; conditions: glycan notation: IUPAC condensed, linker removed
# Outline: as §1
# [13] = target: Man(a1-2)Man(a1-3)[Man(a1-2)Man(a1-6)]Man(a1-6)[Man(a1-2)Man(a1-2)Man(a1-3)]Man; conditions: glycan notation: IUPAC condensed, linker removed
# Outline: as §1
# [14] = target: Man(a1-3)[Man(a1-6)]Man(a1-6)[Man(a1-2)Man(a1-3)]Man(b1-4)GlcNAc(b1-4)GlcNAc; conditions: glycan notation: IUPAC condensed, linker removed
# Outline: as §1
# [15] = target: Neu5Ac(a2-3)Gal(b1-4)GlcNAc(b1-2)Man; conditions: glycan notation: IUPAC condensed, linker removed
# Outline: as §1
# [16] = target: Neu5Ac(a2-3)Gal(b1-4)GlcNAc(b1-3)Gal(b1-4)GlcNAc(b1-2)Man(a1-3)[Neu5Ac(a2-3)Gal(b1-4)GlcNAc(b1-3)Gal(b1-4)GlcNAc(b1-2)Man(a1-6)]Man(b1-4)GlcNAc(b1-4)GlcNAc; conditions: glycan notation: IUPAC condensed, linker removed
# Outline: as §1
# [17] = target: Neu5Ac(a2-3)Gal(b1-4)GlcNAc(b1-6)[Neu5Ac(a2-3)Gal(b1-3)]GalNAc; conditions: glycan notation: IUPAC condensed, linker removed
# Outline: as §1
# [18] = target: Neu5Ac(a2-3)Gal(b1-4)GlcNAc6S; conditions: glycan notation: IUPAC condensed, linker removed
# Outline: as §1
# Neu5Ac(a2-6)Gal = conditions: glycan notation: IUPAC condensed, linker removed
# Outline: as §1
# [19] = target: Neu5Ac(a2-6)Gal(b1-4)GlcNAc(b1-2)Man(a1-3)[Neu5Ac(a2-6)Gal(b1-4)GlcNAc(b1-2)Man(a1-6)]Man(b1-4)GlcNAc(b1-4)[Fuc(a1-6)]GlcNAc; conditions: glycan notation: IUPAC condensed, linker removed
# Outline: as §1
# [20] = target: Neu5Ac(a2-6)Gal(b1-4)GlcNAc(b1-3)Gal(b1-4)GlcNAc(b1-6)[Gal(b1-3)]GalNAc; conditions: glycan notation: IUPAC condensed, linker removed
# Outline: as §1
# [21] = target: Neu5Ac(a2-6)Gal(b1-4)GlcNAc(b1-6)[Gal(b1-3)]GalNAc; conditions: glycan notation: IUPAC condensed, linker removed
# Outline: as §1
# [22] = target: Neu5Gc(a2-3)Gal(b1-3)[Fuc(a1-4)]GlcNAc; conditions: glycan notation: IUPAC condensed, linker removed
# Outline: as §1
# Fuc(a1-2)Gal = conditions: glycan notation: IUPAC condensed, linker removed; mutation: H213R,G256S
# Outline: as §1
# Fuc(a1-2)Gal(b1-3)GalNAc = conditions: glycan notation: IUPAC condensed, linker removed; mutation: H213R,G256S
# Outline: as §1
# Fuc(a1-2)Gal(b1-4)Glc6S = conditions: glycan notation: IUPAC condensed, linker removed; mutation: H213R,G256S
# Outline: as §1
# [23] = target: Fuc(a1-2)Gal(b1-4)[Fuc(a1-3)]GlcNAc(b1-3)Gal(b1-4)[Fuc(a1-3)]GlcNAc(b1-3)Gal(b1-4)[Fuc(a1-3)]GlcNAc; conditions: glycan notation: IUPAC condensed, linker removed; mutation: H213R,G256S
# Outline: as §1
# [24] = target: Fuc(a1-2)[GalNAc(a1-3)]Gal(b1-4)[Fuc(a1-3)]GlcNAc; conditions: glycan notation: IUPAC condensed, linker removed; mutation: H213R,G256S
# Outline: as §1
# Fuc(a1-3)GlcNAc = conditions: glycan notation: IUPAC condensed, linker removed; mutation: H213R,G256S
# Outline: as §1
# [25] = target: Fuc(a1-3)[Gal(b1-4)]GlcNAc(b1-4)Gal(b1-4)[Fuc(a1-3)]GlcNAc; conditions: glycan notation: IUPAC condensed, linker removed; mutation: H213R,G256S
# Outline: as §1
# Gal(a1-4)Gal(b1-4)Glc = conditions: glycan notation: IUPAC condensed, linker removed; mutation: H213R,G256S
# Outline: as §1
# Gal(a1-4)GlcNAc = conditions: glycan notation: IUPAC condensed, linker removed; mutation: H213R,G256S
# Outline: as §1
# Gal3S(b1-3)GalNAc = conditions: glycan notation: IUPAC condensed, linker removed; mutation: H213R,G256S
# Outline: as §1
# [26] = target: Gal3S(b1-4)[Fuc(a1-3)]Glc; conditions: glycan notation: IUPAC condensed, linker removed; mutation: H213R,G256S
# Outline: as §1
# Gal3S6S(b1-4)GlcNAc6S = conditions: glycan notation: IUPAC condensed, linker removed; mutation: H213R,G256S
# Outline: as §1
# Gal6S(b1-4)Glc6S = conditions: glycan notation: IUPAC condensed, linker removed; mutation: H213R,G256S
# Outline: as §1
# Glc(b1-6)Glc = conditions: glycan notation: IUPAC condensed, linker removed; mutation: H213R,G256S
# Outline: as §1
# Kdn(a2-3)Gal(b1-4)GlcNAc = conditions: glycan notation: IUPAC condensed, linker removed; mutation: H213R,G256S
# Outline: as §1
# [27] = target: Man(a1-2)Man(a1-3)[Man(a1-2)Man(a1-6)]Man(a1-6)[Man(a1-2)Man(a1-2)Man(a1-3)]Man(b1-4)GlcNAc(b1-4)GlcNAc; conditions: glycan notation: IUPAC condensed, linker removed; mutation: H213R,G256S
# Outline: as §1
# [28] = target: Neu5Ac(a2-3)Gal(b1-3)GalNAc; conditions: glycan notation: IUPAC condensed, linker removed; mutation: H213R,G256S
# Outline: as §1
# [29] = target: Neu5Ac(a2-3)Gal(b1-3)[Neu5Ac(a2-3)Gal(b1-4)]GlcNAc; conditions: glycan notation: IUPAC condensed, linker removed; mutation: H213R,G256S
# Outline: as §1
# [30] = target: Neu5Ac(a2-3)Gal(b1-4)[Fuc(a1-3)]GlcNAc(b1-3)Gal(b1-4)GlcNAc; conditions: glycan notation: IUPAC condensed, linker removed; mutation: H213R,G256S
# Outline: as §1
# [31] = target: Neu5Ac(a2-6)Gal(b1-4)GlcNAc6S; conditions: glycan notation: IUPAC condensed, linker removed; mutation: H213R,G256S
# Outline: as §1
# [32] = target: Neu5Gc(a2-3)Gal(b1-4)GlcNAc; conditions: glycan notation: IUPAC condensed, linker removed; mutation: H213R,G256S
# Outline: as §1
binder,measurement,setting,value
B1,glycan array binding signal (z-score),Gal6S(b1-4)GlcNAc,-0.083
same,glycan array binding signal (z-score),[1],-0.076
same,glycan array binding signal (z-score),GalNAc(b1-3)Gal,-0.076
same,glycan array binding signal (z-score),GalNAc(b1-4)GlcNAc6S,-0.082
same,glycan array binding signal (z-score),[2],-0.064
same,glycan array binding signal (z-score),Glc(a1-6)Glc(a1-6)Glc,-0.077
same,glycan array binding signal (z-score),[3],-0.076
same,glycan array binding signal (z-score),[4],-0.069
same,glycan array binding signal (z-score),[5],-0.087
same,glycan array binding signal (z-score),[6],-0.079
same,glycan array binding signal (z-score),[7],-0.085
same,glycan array binding signal (z-score),[8],-0.084
same,glycan array binding signal (z-score),GlcNAc(b1-4)GlcNAc,-0.088
same,glycan array binding signal (z-score),[9],-0.086
same,glycan array binding signal (z-score),[10],-0.084
same,glycan array binding signal (z-score),[11],-0.08
same,glycan array binding signal (z-score),[12],-0.059
same,glycan array binding signal (z-score),[13],-0.081
same,glycan array binding signal (z-score),[14],0.041
same,glycan array binding signal (z-score),[15],-0.068
same,glycan array binding signal (z-score),[16],-0.005
same,glycan array binding signal (z-score),[17],-0.087
same,glycan array binding signal (z-score),[18],-0.079
same,glycan array binding signal (z-score),Neu5Ac(a2-6)Gal,-0.082
same,glycan array binding signal (z-score),[19],-0.074
same,glycan array binding signal (z-score),[20],-0.072
same,glycan array binding signal (z-score),[21],-0.077
same,glycan array binding signal (z-score),[22],-0.074
B2,glycan array binding signal (z-score),Fuc(a1-2)Gal,0.42
same,glycan array binding signal (z-score),Fuc(a1-2)Gal(b1-3)GalNAc,0.764
same,glycan array binding signal (z-score),Fuc(a1-2)Gal(b1-4)Glc6S,0.623
same,glycan array binding signal (z-score),[23],1.02
same,glycan array binding signal (z-score),[24],-0.361
same,glycan array binding signal (z-score),Fuc(a1-3)GlcNAc,-0.166
same,glycan array binding signal (z-score),[25],0.007
same,glycan array binding signal (z-score),Gal(a1-4)Gal(b1-4)Glc,-0.15
same,glycan array binding signal (z-score),Gal(a1-4)GlcNAc,0.434
same,glycan array binding signal (z-score),Gal3S(b1-3)GalNAc,-0.308
same,glycan array binding signal (z-score),[26],-0.106
same,glycan array binding signal (z-score),Gal3S6S(b1-4)GlcNAc6S,1.06
same,glycan array binding signal (z-score),Gal6S(b1-4)Glc6S,0.798
same,glycan array binding signal (z-score),Glc(b1-6)Glc,-0.561
same,glycan array binding signal (z-score),Kdn(a2-3)Gal(b1-4)GlcNAc,-0.386
same,glycan array binding signal (z-score),[27],0.376
same,glycan array binding signal (z-score),[28],-0.283
same,glycan array binding signal (z-score),[29],-0.301
same,glycan array binding signal (z-score),[30],0.869
same,glycan array binding signal (z-score),[31],-0.002
same,glycan array binding signal (z-score),[32],0.062
